Screening results as filed in PubChem BioAssay.
Rows were chosen to be rich in hits. Some 4.1% of all compounds tested hit in one or more screens of this group.
LMP1 NFkB inh: EBV LMP1-driven NF-kappaB luciferase reporter inhibitors, primary screen, cell-based, luminescence, single point | LMP1-induced NF-kappaB luciferase reporter cells | inhibition, % at 12.5 µM | 350,000 compounds, 0.69% hits; in the data active = inhibition above about 41%; inconclusive = no clear call, values can overlap the other calls
Shn3 inh set2: reduction of Shn3 3'UTR firefly luciferase signal, primary screen, Schnurri-3 inhibitor project, cell-based, Clone20 osteoblasts, set 2. Clone20 osteoblast Shn3 3'UTR firefly luciferase, 24 h. inhibition, % at 12.5 µM. 360,000 compounds, 0.52% hits;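 active = mean inhibition of at least 75% with every replicate also reaching 75%; inconclusive = mean inhibition at least 75% but some replicate below; inactive = mean inhibition below 75%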
TROY NFkB inh: inhibitors of TROY-driven NF-kB signaling, primary screen, Q293 LMP1-TROYcd cells, NF-kB luciferase, uHTS | inhibition, % at 10 µM | 360,000 compounds, 0.98% hits | Q293 LMP1-TROYcd NF-kB luciferase reporter, 4 h;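 active = compounds whose plate-normalised and pattern-corrected inhibition of the luciferase reporter signal at the single screening dose is 50% or more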
Peg3 prom inh: Peg3 promoter-driven luciferase inhibitors, primary screen, cell-based, HeLa, luciferase luminescence; HeLa PEG-Prom luciferase reporter, overnight; inhibition, % at 20 µM; 360,000 compounds, 1.7% hits;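 active = inhibition of at least 50% at 20 µM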
TRPM1 prom inh: inhibitors of MITF-dependent TRPM1 promoter reporter, primary screen, cell-based, SK-MEL-5, single point, luciferase; SK-MEL-5 TRPM1 promoter luciferase, 24 h; inhibition, % at 12.5 µM; 330,000 compounds, 0.83% hits; AID 488899, 2010;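 active = mean inhibition across replicates of 60% or more, whatever share of single replicates reaches that level; inconclusive = some that reach 60%, reason not given; inactive = mean inhibition across replicates below 60%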
TWEAK Fn14 block: inhibitors of TWEAK-Fn14 signaling, primary screen, luciferase reporter cells, uHTS; 360,000 compounds, 2% hits; AID 1159606, 2016; TWEAK-stimulated Fn14 reporter cells, luciferase luminescence, 8 h; inhibition, % at 10 µM; in the data active = inhibition above about 50%
Each line names hits and unclear results; the compound was inactive in the other large screens.

CN(C)c1ccc2cc(S(=O)(=O)O)cc(O)c2c1	none
Oc1ccc(-c2csc(Nc3cccc4ccccc34)n2)cc1O	Shn3 inh set2 86.6
COC(=O)c1ccc(NC(=O)c2ccc[n+]([O-])c2)cc1	TWEAK Fn14 block 87
O=C(CCN1C(=O)/C(=C\c2ccccc2)SC1=S)N1CCCCC1	Peg3 prom inh 94.4
Cc1cccc(NS(=O)(=O)c2ccc(NC(=O)CN(c3cc([N+](=O)[O-])ccc3C)S(C)(=O)=O)cc2)c1	Peg3 prom inh 59
S=C(Nc1ccccc1)N1CCN(C2CCCCC2)CC1	TROY NFkB inh 60
COc1ccc(NC(=O)COC(=O)Cc2c[nH]c3ccccc23)cc1OC	LMP1 NFkB inh 70
CC1=NC(C#N)=C(C#N)NC(C)(C)C1	none
CCOc1ccc(-c2nnc(SCc3nnc(-c4ccccc4)o3)n2-c2ccccc2F)cc1	TROY NFkB inh 61, TWEAK Fn14 block 52
COc1ccc(NC(=O)Cn2nnc(C(=O)NCc3ccccc3)c2N)c(OC)c1	LMP1 NFkB inh 64
COc1ccc(C2=NN(C(=O)CCC(=O)O)C(c3ccc(Br)cc3)C2)cc1 (configuration not stated)	none
CCOC(=O)C1(C)CCCCN1C(=O)c1ccnc(Cl)c1 (configuration not stated)	none (no result: LMP1 NFkB inh, TRPM1 prom inh)
Cc1ccc(C(=O)Nc2ccccc2C(=O)O)cc1S(=O)(=O)Nc1ccc(Br)cc1	TROY NFkB inh 51
CC(C)N(C(=O)COC(=O)c1cccc(S(=O)(=O)N2CC3(C)CC2CC(C)(C)C3)c1)C(C)C (configuration not stated)	none
CC(C)C[C@@H](CO)N(Cc1ccccc1)S(=O)(=O)N(Cc1ccccc1)[C@@H](CO)CC(C)C	Shn3 inh set2 90, TROY NFkB inh 53, Peg3 prom inh 85
COc1ccc2c(C)nc(Nc3nc(-c4ccccc4)cc(=O)[nH]3)nc2c1	TROY NFkB inh 58, Peg3 prom inh 108, TRPM1 prom inh 70, TWEAK Fn14 block 63
CC(C)CC(=O)/C=C/n1c(=S)oc2ccccc21	LMP1 NFkB inh 66, Shn3 inh set2 97, Peg3 prom inh 107, TRPM1 prom inh 76, TWEAK Fn14 block 99
Oc1ccc(C[C@H]2CN([C@@H](Cc3ccc(O)cc3)CN3CCC[C@@H]3CN3C(=S)NC[C@@H]3Cc3ccccc3)C(=S)N2CC2CCCCCC2)cc1	Peg3 prom inh 100.7, TWEAK Fn14 block 61.5 (no result: LMP1 NFkB inh, TRPM1 prom inh)
Cc1c(N=Cc2cc(Br)cc(Br)c2O)cccc1C(=O)O	LMP1 NFkB inh 68
CCc1nnc(NC(=O)C2Cc3ccccc3CN2S(=O)(=O)CC)s1 (configuration not stated)	none
CCn1cc(C(=O)Nc2ncccc2O)c(=O)c2cc(F)c(N3CCN(C(=O)c4ccco4)CC3)cc21	Peg3 prom inh 53
COc1cc2nc(Nc3ccc(F)cc3)nc(N)c2cc1OC	none
COc1ccc(-n2cc(CNCC3CCOCC3)c(-c3cccc(F)c3)n2)cc1	TWEAK Fn14 block 84
CC(C)C[C@@H](CO)N(Cc1ccccc1)S(=O)(=O)N(Cc1ccccc1)[C@H](CO)CC(C)C	Shn3 inh set2 inconclusive, TROY NFkB inh 52, Peg3 prom inh 83
CCCc1[nH]nc2c1C(c1cn[nH]c1-c1ccc(F)cc1)C(C#N)=C(N)O2 (configuration not stated)	TRPM1 prom inh 61, TWEAK Fn14 block 54
CC(C)C[C@H]1CNC(=S)N1C[C@H]1CCCN1C[C@H](Cc1ccc(O)cc1)N1C[C@H](Cc2ccccc2)N(CCc2ccccc2)C1=S	none (no result: LMP1 NFkB inh, TRPM1 prom inh)
O=C(CSc1nncn1-c1ccccc1)Nc1ccc(F)cc1F	none
CCc1ccc(OCCCC(=O)Nc2ccc(S(=O)(=O)Nc3cc(C)nc(C)n3)cc2)cc1	TWEAK Fn14 block 55
OC[C@H]1OC(O)[C@H](O)[C@@H](O)[C@H]1O (some centres not stated)	LMP1 NFkB inh 56.3
CCc1ccc(OCc2n[nH]c(=S)n2Cc2ccccc2)cc1	none
Cc1oc(-c2ccccc2F)nc1CSCC(=O)NC1CCC(C)CC1 (configuration not stated)	none
CC(C(=O)N1CCCC1)N1CCN(S(=O)(=O)c2ccc(C(C)(C)C)cc2)CC1 (configuration not stated)	none
Cc1ccc2nc(SCC3CCCCO3)[nH]c2c1 (configuration not stated)	TWEAK Fn14 block 71 (no result: Shn3 inh set2)
CC(=O)Nc1ccc(C2=NNC(=Nc3cccc(S(=O)(=O)N(C)C)c3)SC2)cc1	TWEAK Fn14 block 62.5
CCCC(c1nnnn1CS(=O)(=O)c1ccc(C)cc1)N1CCN(CC)CC1 (configuration not stated)	none
CN1CCN(S(=O)(=O)c2cccc(C(=O)Nc3ccc(Br)cc3Br)c2)CC1	none
O=C1OC(Nc2nc(-c3ccc(F)cc3)cs2)c2ccccc21 (configuration not stated)	TWEAK Fn14 block 59
COc1ccc(C2(CNC(=O)c3cc([N+](=O)[O-])cc([N+](=O)[O-])c3)CCCC2)cc1OC	none
CC(=O)Nc1cccc(-c2ccnc3c2CC(C)(C(=O)Nc2ccccc2)O3)c1 (configuration not stated)	none (no result: LMP1 NFkB inh, TRPM1 prom inh)
Cc1cccc(NC(=O)CSc2nc3ccccc3c(=O)n2C)c1C	Shn3 inh set2 87 (no result: TRPM1 prom inh)
N#CC1(NC(=O)CN2C(=O)c3ccccc3C2=O)CCCCC1	none
CCN1CCC(NC(=O)Nc2ccc(F)cc2F)CC1	none
COc1cccc(-c2nc3ccc(C(=O)N4CCCC(O)C4)cc3o2)c1 (configuration not stated)	none
COC(=O)c1c(NC(=O)Cc2ccccc2)sc2c1CC(C)(C)NC2(C)C	none
Cc1cnc(NC(=O)c2cc3c(s2)CCCC3)s1	TROY NFkB inh 56.6, TWEAK Fn14 block 86.5
CC(C)n1cc(CN2CCC(n3nccc3NC(=O)C3CCCC3)CC2)cn1	none
CC(=O)/C=C(\C)Nc1ccccc1O	none
Cc1ccc(S(=O)(=O)N2[C@@H](c3ccc(C(C)(C)C)cc3)C(C(=O)O)=CC[C@H]2c2ccc(Cl)cc2)cc1	TROY NFkB inh 88, TWEAK Fn14 block 89
Cc1ccccc1Nc1nc(N)c2ccccc2n1	TWEAK Fn14 block 53.5
Cn1cccc1/C=N/N1CCN(c2ccccc2)CC1	none
CCCCN(C(=O)c1c(C)noc1C)c1c(N)n(CCCC)c(=O)[nH]c1=O	none
COc1ccc(C(=O)Nn2c(SCC(=O)NC3CCCCC3)nc3ccccc3c2=O)cc1	LMP1 NFkB inh 55, TROY NFkB inh 78, TWEAK Fn14 block 92
Cc1nnc(SCc2cnc(-c3ccc(C(C)C)cc3)s2)n1C	LMP1 NFkB inh 43
Cc1ccn2c(Nc3ccc4c(c3)OCO4)c(-c3ccccn3)nc2c1	none
Cc1nc2cc(-c3cccc(F)c3)nn2c(C)c1CCC(=O)NC(C)CCc1ccco1 (configuration not stated)	TWEAK Fn14 block 67
CCOc1cccc(/C=N/NC(=O)c2cccnc2)c1O	none
O=S(=O)(Nc1ccc(F)cc1Cl)c1ccc(-c2cnc(C3CC3)o2)cc1	TROY NFkB inh 52
